Experimental data published in PubChem BioAssay (NCI).
This is part of a sample that, as a whole, favours compounds with a hit. Of some 79,000 tested, about 15% had one in any assay. Values without a mark were called inactive. Calls of active or inactive are those of the source. Cut-off read from the data, not from the text of the source: active = growth inhibition above about 70%; inactive = the rest.

Assay: NCI Yeast Anticancer Drug Screen. Data for the cln2 rad14 strain (AID 165);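 note: 0% = growth equal to vehicle treated cultures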
Details: S. cerevisiae cln2 rad14 strain, at 50.0 µM, hits give high values
Outline: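 Relative to vehicle controls, growth inhibition of compound-treated cln2 rad14 yeast was recorded.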

SMILES | growth inhibition
Nc1ccc(CC(N)C(=O)O)cc1 (stereo not given) | -5.6%
OCCN1OCCCC1c1ccccc1 (stereo not given) | -28.1%
CCOC(=O)/C=C/n1c2ccccc2c(=O)c2cc(OC)ccc21 | 3.6%
COC(=O)/C(=N\N)C(C(=O)C(=O)Nc1nc(=S)[nH][nH]1)c1nc2ccc([N+](=O)[O-])cc2[nH]c1=O (stereo not given) | 11.7%
CN(C)CC1CCCC/C1=N\OC(=O)c1ccccc1 (stereo not given) | 6.25%
Cc1ccc(-c2cc(C(=O)NN)c(C#N)c(=O)[nH]2)cc1 | 15.1%
CN(/N=C/c1ccc(O)c(/C=N/N(C)c2ccccn2)n1)c1ccccn1 | -11.9%
CNC(=O)N(Cl)c1ccc(Cl)cc1 | -26.6%
NC(CC(=O)O)C(=O)OCc1cccc(N=Nc2ccccc2)c1 (stereo not given) | -3.2%
CCc1c[nH]c(C=O)c1CC | 11.4%
O=C1CC(c2ccccc2)S(=O)(=O)c2ccccc2N1 (stereo not given) | 10.2%
O=C1CSC(c2ccccn2)N1CCN1C(=O)CSC1c1ccccn1 (stereo not given) | -4.35%
O=C(NC(Cc1c[nH]c2ccccc12)(C(=O)O)C(=O)O)OCc1ccccc1 | 29.1%
O=S1(=O)CS(=O)(=O)OCCCCO1 | 13.3%
CCC(COC(=O)C(c1ccccc1)c1ccccc1)NC1CCCCC1 (stereo not given) | 14.8%
N#CC(C#N)=NO (tested in a mixture with another compound) | -0.75%
Cn1c(N)nc2c1c(=O)[nH]c(=O)n2C | 13.2%
COc1ccc2nc(NC(=O)C(=O)C(C(=O)c3ccccc3-c3ccccc3)C3OC(=O)c4ccccc43)sc2c1 (stereo not given) | 0.7%
O=C(O)c1cc(Br)c(O)cc1O | 9.35%
CCc1cc(C)cc(C(C)(C)C)c1 | 7.15%

SMILES | growth inhibition
O=c1[nH]nc(-c2ccccc2)n1/N=C/c1c(O)ccc2ccccc12 | 13.3%
CC(C)C1CC[N-]CC1.CC(C)C1CC[N-]CC1.[Cl][Pt+2][Cl] | 18.9%
C(=C\c1ccco1)/c1ccco1 | 9.85%
CC(C)(c1cn(Cc2ccccc2)c2ccccc12)c1cn(Cc2ccccc2)c2ccccc12 | 21.1%
Cn1c(=O)c2[nH]c(SCC(=O)O)nc2n(C)c1=O | -21.4%
Cc1cc(C)[n+](C)c(/C=C/c2ccc([N+](=O)[O-])cc2)n1 | 27.8%
COc1ccc(NC(=O)/C(Cc2nc3ccccc3[nH]c2=O)=N\O)c(OC)c1 | 0.7%
COc1ccc2c(c1OC)C(Cc1ccccc1)N1CCc3cc4c(cc3C1C2)OCO4 (stereo not given) | 50.8%
COC1C(O)CC(OC2C(C)OC(Oc3cc(O)c4c(O)c5c(cc4c3)C[C@@H]([C@H](OC)C(=O)[C@@H](O)[C@@H](C)O)[C@H](OC3CC(OC4CC(OC6CC(C)(O)C(O)C(C)O6)C(O)C(C)O4)C(O)C(C)O3)C5=O)CC2OC(C)=O)OC1C (stereo not given in full) | 10%
O=C(O)c1cc2ccccc2c(N=Nc2cc(C(F)(F)F)ccc2Cl)c1O | 5.4%
COc1ccc(CCCCl)c(C2=NCCc3ccccc32)c1 | 12.2%
Cc1cccc(C2ON=C(c3ccccc3)N2C23CC4CC(CC(C4)C2)C3)c1 (stereo not given) | -2.45%
CCN(CC)C1C(=O)NC1C#Cc1ccccc1 (stereo not given) | 5.95%
CCCCCCN(CCCCCC)CC(O)c1c(Cl)ccc2ccccc12 (stereo not given) | 98.6% (active)
COc1ccc2c(c1)CC/C(=C\C1(Sc3ccccc3)CC1)C2O (stereo not given) | -16.6%
C[N+](C)([O-])Cc1cccc(NC(=O)c2ccc(C(=O)Nc3cccc(C[N+](C)(C)[O-])c3)cc2)c1 | 1.3%
CC1(C)C(=O)C(C)(C)C1=NN | 3%
CCC(CC)NCCCNc1cc(OC)cc2cccnc12 | 4.65%
CC(C)OC(=O)N[C@@H]1c2ccccc2CC[C@H]1I | -36.5%
c1ccc(-c2cc(-c3ccccc3)c(-c3ccccc3)c(-c3ccccc3)c2)cc1 | 12.4%
